# Among all 320,000 compounds or so, about 7,600 (2.4%) were called active. Roughly 3% stayed inconclusive and do not appear here. The call rests on the fitted dose curve; in most records, active means well fitted activation curve with a large enough effect; inconclusive means small, poorly fitted or top-dose-only effect; inactive means no such curve, though single readings can be large or run the other way. The entries come from a sample that favours actives as a whole. Entries that show only a call come without a potency.
# Test: qHTS Assay for NPC1 Promoter Activators; further: nearly all actives have a fitted effect of over 60% in size;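 on activation: reporter is driven by a mutant NPC1 promoter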
# Conditions: Huh7 NPC1 promoter luciferase reporter, 24 h; series mostly up to 9.22 µM
# In short: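 Quantitative HTS used a cell-based reporter: Huh7 cells stably bearing the NPC1 promoter upstream of luciferase were treated with compounds for 24 h, and promoter activation was read as luminescence.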
# Potency means the concentration at half of the fitted maximal effect.
row,SMILES,Potency
1,CCOC(=O)c1sc(NC(=O)c2sc(C)nc2C)nc1C,inactive
2,COc1ccc(C2(C)ON(c3ccccc3C(F)(F)F)C2=O)cc1 (stereo not given),inactive
3,COc1ccc(S(=O)(=O)N2CCOCC2)cc1NC(=O)c1ccc(OCC(C)C)c(OC)c1,inactive
4,C=CCn1cc(-c2cccc(C(F)(F)F)c2)cc(C#N)c1=O,inactive
5,COc1cccc(CC(=O)Nc2ccc(-c3csc(C)n3)cc2)c1,inactive
6,CCOc1ncccc1C(=O)OCC(=O)c1c[nH]c2ccccc12,inactive
7,CC(C)Oc1ccc(C(=O)NCC(=O)Nc2ccc3c(c2)CCC3)cc1,inactive
8,Cc1sc(NC(=O)c2ccc3ncsc3c2)c(C(N)=O)c1C,1.58 µM (active)
9,Cc1cccc(-c2noc(CCC(=O)NC3CCCC3)n2)c1,inactive
10,Cc1ccc(NC(=O)CCCNC(=O)c2ccc(Cl)cc2)cc1S(=O)(=O)N1CCOCC1,inactive
11,CC(C)(C)OC(=O)Nc1ccc([C@@H](NC(=O)OC(C)(C)C)C(=O)OC(C)(C)C)cc1,inactive
12,N/C(=N\OC(=O)Cc1ccc([N+](=O)[O-])cc1)c1ccccn1,inactive
13,COc1cc(OC)cc(-c2c(-c3cccs3)c3cc(-c4ccc(OC)nc4)ccc3n2C)c1,inactive
14,CN(C(=O)COC(=O)Cn1cnc2c1c(=O)n(C)c(=O)n2C)C1(C#N)CCCCC1,inactive
15,COc1cccc(N2CCN(CC(=O)Nc3ccnn3C3CCCC3)CC2)c1,inactive
16,COc1ccccc1C(=O)NCC(=O)OCC(=O)Nc1nnc(-c2ccccc2)o1,inactive
17,CC(=NCc1ccco1)c1c(C(F)(F)F)[nH]n(-c2nc3ccccc3s2)c1=O,2.24 µM (active)
18,Cc1ccccc1Nc1nc(-c2cccnc2)cs1,1.78 µM (active)
19,COc1cc2c(cc1OC)CN(C(C)C(=O)Nc1cccc(S(=O)(=O)N3CCOCC3)c1)CC2 (stereo not given),inactive
20,COc1ccccc1C1=CC(=O)C[C@H](c2ccc(F)cc2)C1,inactive
21,COc1ccc(-c2nnc3n2CCCCC3)cc1,inactive
22,O=C(O)CSc1ccc(S(=O)(=O)N2CCCC2)cn1,inactive
23,N#Cc1nc(Cc2cccc3ccccc23)oc1NCc1ccc2c(c1)OCO2,inactive
24,CC(=O)Oc1cccc(C(=O)Nc2ccccc2NC(=O)c2cccc(OC(C)=O)c2)c1,inactive

row,SMILES,Potency
1,Cc1cccc(C)c1NC(=O)CNC(=O)c1ccc2c(c1)OCCO2,inactive
2,C=CCN1C(=O)C(Cc2cccc(Cl)c2)S/C1=N/N=C/c1ccco1 (stereo not given),inactive
3,Cn1ccsc1=NC(=O)c1cc(S(=O)(=O)N2CCOCC2)ccc1Cl,inactive
4,COc1ccc(CCCc2nnc(SCc3nc4ccccc4c(=O)[nH]3)n2C)cc1,inactive
5,O=C(O)Cc1sc(-c2ccccc2)nc1-c1cccs1,inactive
6,COc1ccc(-c2csc(Cc3nc(O)cs3)n2)cc1,3.55 µM (active)
7,Cc1cccc(NC(=O)CSCC(=O)Nc2nnc(C3CC3)s2)c1,inactive
8,O=C(NCCSc1ccccc1)c1ccco1,3.16 µM (active)
9,CC(C#N)(NC(=O)CN1CCN(S(=O)(=O)c2cc(C(F)(F)F)ccc2Cl)CC1)C1CC1 (stereo not given),inactive
10,O=C(CSc1nnc(COc2ccc(Cl)cc2)n1Cc1ccco1)N1CCNC1=O,inactive
11,CC(C)[C@@H](C(=O)O)N(Cc1cccc(CN([C@H](C(=O)O)C(C)C)S(C)(=O)=O)c1)S(C)(=O)=O,inactive
12,CCc1ccc(N(CC(=O)NCc2cccnc2)S(=O)(=O)c2ccccc2)cc1,2.82 µM (active)
13,Cc1ccccc1NC(=O)NNC(=O)OC(C)(C)C,inactive
14,COC(=O)c1ccc(C)c(NC(=O)C2CC(=O)N(C3CCCC(C)C3C)C2)c1 (stereo not given),inactive
15,CN(Cc1cnccn1)C(=O)c1cc(COc2cccc(C(F)(F)F)c2)on1,inactive
16,O=C(CN1CCc2ccccc2C1)Nc1cccc(S(=O)(=O)N2CCOCC2)c1,inactive
17,O=C(Nc1ccc2sc3ccccc3c(=O)c2c1)c1ccccc1Cl,3.16 µM (active)
18,O=C(CN1CCN(c2ccccn2)CC1)N1CCc2ccccc21,inactive
19,O=C(Nc1sc2c(c1C(=O)O)CCC2)c1ccccc1F,inactive
20,COCCN1C(=O)C(=O)/C(=C(/O)c2ccc(S(=O)(=O)N3CCCCC3)cc2)C1c1ccc(OC)c(OC)c1 (stereo not given),inactive
21,CCN(CC(=O)Nc1ccc(OC)cc1)C(=O)CSCc1ccc(C)cc1,inactive
22,O=C(Nc1cccc(Cl)c1)Nc1nnc(-c2ccccc2)o1,inactive
23,COc1ccc2nc(SCc3ccccc3)nc(C)c2c1,3.16 µM (active)
24,CC1CC(=O)Nc2ccccc2N1C(=O)COc1ccc2cc(Br)ccc2c1 (stereo not given),inactive

row,SMILES,Potency
1,CC(C)C(=O)Nc1ccc2c(c1)oc1ccccc12,3.55 µM (active)
2,CCCc1cc(C(=O)Nc2ccc(Cl)cn2)cs1,0.501 µM (active)
3,O=C(CC1C(=O)NCCN1CC(c1ccccc1)c1ccccc1)NCC1CCOCC1 (stereo not given),inactive
4,CSCC[C@H](NC(=O)OC(C)(C)C)C(=O)N/N=C/c1cc2ccc(C)cc2nc1Cl,inactive
5,CCOCc1c(C(=O)N2CCN(Cc3ccc(Br)s3)CC2)oc2ccccc12,inactive
6,N#CCC(=O)Nc1ccc(C(=O)OCC(=O)Nc2sc3c(c2C#N)CCCC3)cc1,inactive
7,Cc1ccc(C(=O)CN2C(=O)NC3(CCOc4ccccc43)C2=O)s1 (stereo not given),inactive
8,CCCCc1ccc(NS(=O)(=O)c2cccc(C(=O)N3CCCN(C)CC3)c2)cc1,inactive
9,CCOc1ccccc1NC(=O)Cc1cccs1,inactive
10,COc1ccc(NC(=O)c2ccc(OC)cc2)cc1,1.78 µM (active)
11,CC(=O)c1cc(C#N)c(N2CC(C)OC(C)C2)nc1C (stereo not given),inactive
12,C/C(=N\NS(=O)(=O)c1ccc(Br)cc1)c1cccs1,inactive
13,CCOc1ccc(C(=O)Nc2nccs2)cc1[N+](=O)[O-],inactive
14,COc1cc(C(=O)NCC(c2ccco2)N2CCCC2)ccc1OCc1ccccc1 (stereo not given),inactive
15,Cn1c(NC(=O)c2ccccc2)nc2ccccc21,2.82 µM (active)
16,NC(=O)NCCCC(=O)O,inactive
17,O=C(CCNS(=O)(=O)c1ccccc1C(F)(F)F)Nc1ccncc1,inactive
18,CCS(=O)(=O)Nc1cccc(-c2cc(-c3ccccc3)c3cc(C)ccc3n2)c1,inactive
19,Cc1n[nH]c(=O)c2c(NC(=O)CSc3cc(Cl)ccc3Cl)oc(C)c12,inactive
20,Cn1ccnc1SCC(=O)Nc1ccc2c(c1)OCCO2,2.51 µM (active)
21,O=C(/C=C/c1ccc2c(c1)OCO2)NCc1cn2cc(Cl)ccc2n1,inactive
22,Cc1ccc(NC(=O)C2(N3CCC3=O)CCCCC2)cc1,inactive

# From PubChem BioAssay AID485313 (National Center for Advancing Translational Sciences (NCATS), 2010)
